Inconclusive results are not listed. Calls of active or inactive are those of the source. Calls follow the shape of the dose curve; as a rule, active = well fitted inhibition curve with a large enough effect; inconclusive = small, poorly fitted or top-dose-only effect, or another doubt; inactive = flat fitted curve, though single readings scatter.
Each compound was assayed against D(2) dopamine receptor (Homo sapiens) (UniProt P14416) (assay: HTS Assay for Allosteric Antagonists of the Human D2 Dopamine Receptor: SAR in D2 Beta Arrestin Assay). Details: DiscoveRx PathHunter D2 beta-arrestin recruitment, luminescence.
D(2) dopamine receptor (Homo sapiens), sequence (P14416 whole entry, looked up): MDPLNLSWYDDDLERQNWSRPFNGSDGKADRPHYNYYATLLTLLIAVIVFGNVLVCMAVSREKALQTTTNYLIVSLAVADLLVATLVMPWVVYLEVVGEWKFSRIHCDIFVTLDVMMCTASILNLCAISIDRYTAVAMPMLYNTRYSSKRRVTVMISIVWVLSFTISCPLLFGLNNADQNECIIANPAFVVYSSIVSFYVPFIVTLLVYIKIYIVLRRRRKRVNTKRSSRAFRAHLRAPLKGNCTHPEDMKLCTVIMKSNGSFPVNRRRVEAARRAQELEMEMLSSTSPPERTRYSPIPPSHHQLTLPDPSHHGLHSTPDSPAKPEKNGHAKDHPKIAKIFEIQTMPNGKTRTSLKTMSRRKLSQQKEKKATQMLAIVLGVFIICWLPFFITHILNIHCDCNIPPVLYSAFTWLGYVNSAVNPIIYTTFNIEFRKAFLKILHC
Source text: There is great interest in identifying small molecule ligands for G-protein coupled receptors (GPCRs) as nearly 50% of all FDA-approved drugs target these important receptor proteins. […] Amongst the dopamine receptors (DARs), the D2 is arguably one of the most validated drug targets in neurology and psychiatry. For instance, all receptor-based antiparkinsonian drugs primarily work via stimulating the D2 DAR, whereas all FDA-approved antipsychotic agents are antagonists of this receptor. The D2 DAR is also therapeutically targeted in other disorders such as restless legs syndrome, tardive dyskinesia, Tourette's syndrome, and hyperprolactinemia. […] This is an orthogonal assay to test the lead compounds against the D2 receptor, using a beta arrestin assay. NIH Molecular Libraries Probe Production Network [MLPCN] NIH Chemical Genomics Center [NCGC] Grant: NS0676421 PI Name: David Sibley, National Institutes of Neurological Disorders and Stroke
DiscoveRx D2 cells were thawed from frozen stock and seeded at 2,100 cells/ 3 uL/well media (DiscoveRx Plating Reagent 2) with MultiDrop Combi dispenser (Thermo Scientific, Logan, UT) onto white tissue culture treated 1536-well Aurora plates (Brooks Automation, Chelmsford, MA) and allowed to attach overnight at 37 deg C, 5% CO2. Next, 23 nL/well of compound solutions in DMSO were added with a pintool transfer (Kalypsis, San Diego, CA). As the positive control, 1 uL/well dopamine (EC100, 57 uM final concentration) diluted in buffer (HBSS + 10 mM HEPES + SMB + 0.1% Tween-20) was dispensed to 1 column of each plate. The rest of the plate was dispensed with buffer only, 1 uL/well as well. The cells were stimulated by compounds or dopamine control for 90 minutes at 37 deg C, 5% CO2, after which 1.5 ul/well of DiscoveRx detection reagent was added with BioRAPTR FRD dispenser. The detection reagent was prepared by mixing of Galacton Star Substrate, Emerald II solution and PathHunter buffer (supplied by the assay kit) together at 1:5:19 proportion accordingly just prior to dispensing. The plates were incubated at ambient temperature for 1 hour and then the luminescent signal was read on ViewLux plate reader (PerkinElmer, Waltham, MA).

Potency, active:
CCN1C(=O)c2ccccc2S(=O)c2ccc(C(=O)NCc3ccc(OC)cc3)cc21 (configuration not stated) 2890 nM
CN1C(=O)c2ccccc2[S@](=O)c2ccc(C(=O)NCCN3CCCC3)cc21 363 nM
CCN1C(=O)c2ccccc2[S@](=O)c2ccc(C(=O)N[C@H](C)c3ccc(Br)cc3)cc21 1290 nM
CN1C(=O)c2ccccc2S(=O)c2ccc(C(=O)NCCc3cccs3)cc21 (configuration not stated) 913 nM
CCN1C(=O)c2ccccc2[S@](=O)c2ccc(C(=O)NCc3ccc(OC)cc3)cc21 1150 nM
CN1C(=O)c2ccccc2[S@](=O)c2ccc(C(=O)NCCc3cccs3)cc21 725 nM
CN1C(=O)c2ccccc2[S@](=O)c2ccc(C(=O)NCc3ccc(Br)cc3)cc21 1020 nM
CN1C(=O)c2ccccc2[S@](=O)c2ccc(C(=O)NCc3cccnc3)cc21 2890 nM
CN1C(=O)c2ccccc2[S@](=O)c2ccc(C(=O)NCc3ccc(Cl)cc3)cc21 2890 nM
CCN1C(=O)c2ccccc2[S@](=O)c2ccc(C(=O)N[C@H](C)c3ccc4ccccc4c3)cc21 2890 nM
CCN1C(=O)c2ccccc2[S@](=O)c2ccc(C(=O)NCc3ccc(F)cc3)cc21 576 nM
CCN1C(=O)c2ccccc2[S@](=O)c2ccc(C(=O)NCc3ccc(C#N)cc3)cc21 257 nM
